# High-throughput results from PubChem BioAssay.
# Sa growth 42C: inhibitors of Staphylococcus aureus growth at 42 °C; S. aureus RN4220 growth, OD600, 20 h; hits give low values; relative growth, % (concentration not given with the values); 170,000 compounds, 0.53% hits; AID 720641;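 active = relative growth at most 50% at the other temperature and 20+ points below 30 °C, or under 10% at both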
# S aureus helic: S. aureus DNA helicase inhibition | purified S. aureus helicase, fluorescence unwinding assay | inhibition, % (test concentration not listed) | 120,000 compounds, 0.05% hits; in the data active = inhibition above about 25%, passing the limit was not always enough;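 also: 0% = mean of negative control wells and 100% = mean of positive control wells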
# * marks the source's active call; other numbers are inactive results; x = not tested or not shown; ! = a repeat was not active. Only some compounds are listed: those with a hit (about 0.52% of all), similar ones and a draw of the others.
SMILES,Sa growth 42C,S aureus helic
Oc1c(C(c2ccc(F)cc2)N2CCCCC2)ccc2cccnc12 (configuration not stated),103,-10
O=S(=O)(c1cccc2ccccc12)N1CCCCC1,107,9
CCc1ccc(S(=O)(=O)/N=C2/C=C(Nc3ccccc3)C(=O)c3ccccc32)cc1,83,9
O=C(CN1CCC(NC(=O)NC2CCCCC2)CC1)Nc1cccc(I)c1,83,-17
NNC(=O)CN1c2ccccc2Sc2ccccc21,95,x
COc1ccc(N(Cc2ccccc2)C(=O)c2nc(SC)ncc2Cl)cc1,103,x
N#C/C(=N\Nc1cccc(Cl)c1)C(=O)c1ccco1,1.8*,-9
Cc1ccc(-c2cc(C(F)F)nc(NCc3ccco3)n2)cc1,106,19
CCOC(=O)c1cccc(NS(=O)(=O)c2cc(-c3cc(C)[nH]n3)ccc2C)c1,105,-1
CCc1ccc(/C=c2\s/c(=C(/C#N)C(=O)C(C)(C)C)n(Cc3ccco3)c2=O)cc1,109,3
Nc1c(C(=O)CCC(=O)O)oc2ccccc12,84,-14
CC(C)=CC(=O)Nc1nc2ccc(S(C)(=O)=O)cc2s1,112,5
CS(=O)(=O)c1ccccc1C(=O)Nc1nnc(-c2ccc(Cl)cc2)o1,22,8
CN(C1=CC(=O)c2ccccc2C1=O)c1ccccc1,x,-4
COc1ccc(-c2cc(=NC(CC(C)C)C(=O)O)c3cc(C)ccc3o2)cc1 (configuration not stated),92,7
Cc1onc(-c2ccccc2)c1C(=O)N[C@@H]1C(=O)N2[C@@H]1SC(C)(C)[C@@H]2C(=O)O,-1.3*,x
S=c1n(CN2CCCC2)nc2sc3ccccc3n12,39*,0
CC1CCN(C(=O)COC(=O)c2ccccc2O)CC1,94,31
c1ccc2c(OCCCCCn3ccnc3)cccc2c1,-0.5*,3
CCN1/C(=C\C=C2\C(=O)N(C)C(=S)N2C)Sc2ccccc21,81,-3
COc1cccc(C(c2cc3c(cc2O)OCO3)N2CCCC2)c1O (configuration not stated),1.2*,1
Cc1ccc(NC(=O)c2nc(S(=O)(=O)Cc3ccc(F)cc3)ncc2Cl)cc1C,101,x
Cc1cc(C)cc(OC(=O)CCN2C(=O)c3ccccc3C2=O)c1,-1.1*,17
CCc1ccccc1NC(=O)CSc1nnc(C)n1CC,106,19
CCCc1nnc(NC(=O)c2nc(S(=O)(=O)Cc3ccc(C)cc3)ncc2Cl)s1,4.1*,x
SMILES,Sa growth 42C,S aureus helic
O=C(NCc1cccnc1)c1ccc(Br)cc1,x,18
O=S(=O)(CCN1CCN(S(=O)(=O)c2ccccc2C(F)(F)F)CC1)c1ccc(Br)cc1,102,26
CC(c1cccs1)n1nccc1NC(=O)c1cnc2ccccc2n1 (configuration not stated),107,11
O=C(O)CC1(CC(=O)Nc2ccc(OC(F)(F)F)cc2)CCCC1,94,x
CCN1C(=O)/C(=C\c2ccc(-c3ccc(Cl)c(C(=O)O)c3)o2)SC1=S,-0.7*,-80
CCC(=O)Nc1nnc(-c2ccc3c(c2)CCCC3)o1,-0.4*,-4
CCCCC(CC)CN1CNC(=S)NC1 (configuration not stated),104,-5
Nn1c(SCc2cc(=O)oc3cc(O)c(O)cc23)nnc1-c1ccncc1,68,25
CC1CC(C)(C)CC1(C#N)Nc1ccc(CC#N)cc1 (configuration not stated),89,x
O=C(NC1CCCC1)c1cc2c(=O)n3ccccc3nc2nc1NCC1CCCO1 (configuration not stated),88,4
C[N+]1(C)CCOC12CCCCC2,101,-9
Cc1nccc(-c2cccc(NN=C(C#N)C#N)c2)n1,-0.4*,20
Cc1ccccc1NC(=O)Cn1c(=O)n(CCCS(=O)(=O)C2CCCCC2)c(=O)c2ccccc21,117,2
CN(C)c1c[nH]c(=O)[nH]c1=O,96,5
CCc1nnc(NC(=O)c2ccc(S(=O)(=O)N(C)c3ccccc3)cc2)o1,15,10
CCc1nnc(NC(=O)c2ccc(S(=O)(=O)N3CCCC3)cc2)o1,111,5
Cc1c(CNC2CCCc3ccccc32)c(C(=O)O)c(C)n1Cc1c(F)cccc1Cl (configuration not stated),112,11
CCN1CCN(C(=O)/C(C#N)=c2\s/c(=C\c3ccco3)c(=O)n2-c2ccc(Cl)cc2)CC1,93,26
COCc1nnc(NC(=O)c2ccc(S(=O)(=O)N(C)C3CCCCC3)cc2)o1,8.5*,-3
CSc1ccc(-c2ccc3c(c2)OCCO3)nn1,108,0
CN(c1ccccc1)S(=O)(=O)c1cccs1,105,-10
CCN(C(=O)c1ccco1)c1nnc(Cn2nnc3ccccc32)s1,91,5
NNC(=O)c1ccc(Oc2ccc(Cl)cc2)nc1,92,11
N#C/C(=C/c1ccccc1)c1cccc(C#N)c1,110,10
Nc1nc2ccccc2n1Cc1ccccc1F,102,-13
SMILES,Sa growth 42C,S aureus helic
CCC(=O)Nc1nnc(-c2cccc(OC)c2)o1,0.6*,-3
CCC(=O)/C=C1/Sc2ccc(C)cc2N1CC,127,1
Cc1cccn2c(=O)c(/C=C(\C#N)C(=O)N3CCOCC3)c(Oc3ccccc3)nc12,99,11
C/C(=N\O)c1cc(-c2ccccc2)no1,-0.7*,x
CC[C@H]1OC(=O)[C@H](C)[C@@H](O[C@H]2C[C@@](C)(OC)[C@@H](O)[C@H](C)O2)[C@H](C)[C@@H](O[C@@H]2O[C@H](C)C[C@H](N(C)C)[C@H]2O)[C@](C)(O)C[C@@H](C)/C(=N/OCOCCOC)[C@H](C)[C@@H](O)[C@]1(C)O,-0.5*,x
CO[C@@]1(NC(=O)C(C(=O)O)c2ccc(O)cc2)C(=O)N2C(C(=O)O)=C(CSc3nnnn3C)CO[C@@H]21 (some centres not stated),88,x
O=C1/C(=C/c2ccncc2)CCC/C1=C\c1ccncc1,-0.2*,38
CCN1C(=O)C2Cc3cc(OC)c(OC)cc3CN2C1=S (configuration not stated),73,10
COc1ccc2[nH]c(=O)c(C(c3nnnn3Cc3ccccc3)N(C)C3CCCCC3)cc2c1 (configuration not stated),92,3
O=C(COC(=O)C1(c2ccccc2)CC1)Nc1nnc(-c2ccccc2)o1,-0.5*,13
O=C1NC(=S)S/C1=C\C=C\c1ccccc1,6.9*,10
CC(=O)Nc1cccc(OCC(=O)N2CCCCC2)c1,86,11
Brc1cccc(OCc2nnc3n2CCC3)c1,94,-4
CC1CCCCN1S(=O)(=O)c1ccc(C(=O)Nc2nnc(C3CC3)o2)cc1 (configuration not stated),0.0*,17
O=C(CS(=O)(=O)c1cn(Cc2ccc(Cl)cc2)c2ccccc12)Nc1nccs1,x,13
CN(Cn1nc2sc3ccccc3n2c1=S)C1CCCCC1,54,-13
FC(F)(F)c1cc(-c2ccccc2)nc(N2CCCC2)n1,102,3
CN1CCC(N(C)S(=O)(=O)c2ccc(N)cc2)CC1,87,28
O=S(=O)(Nc1cc(Sc2ncn[nH]2)c(O)c2ccccc12)c1cccs1,109,11
CC(C)(C)c1ccc(Cn2c(N)nc3ccccc32)cc1,6.3*,10
CC(C)c1cccc(C(C)C)c1N1C(=O)C=CC1=O,6.7*,x
